This is part of a sample that, as a whole, favours compounds with a hit. Of some 79,000 tested, about 15% had one in any assay. A number with no mark means an inactive call. Calls of active or inactive are those of the source. Rule as the data show it: active = growth inhibition above about 70%; inactive = the rest.
How the values were obtained:
[1] = NCI Yeast Anticancer Drug Screen. Data for the rad50 strain (AID 155);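 also: 0% = growth of vehicle-only cultures of the same strain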; settings: S. cerevisiae rad50 strain growth inhibition; at 50.0 µM; hits give high values
Procedure, shortened: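 Vehicle-treated cultures provide the reference for the growth inhibition reported for compound-exposed, repair-deficient yeast.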

[2] = NCI Yeast Anticancer Drug Screen. Data for the mec2-1 strain (AID 157); settings: S. cerevisiae mec2-1 strain, at 50.0 µM, hits give high values
Procedure, shortened: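 Test agents were screened against the mec2-1 yeast strain, with defined DNA repair or cell cycle alteration. Growth was scored as inhibition against vehicle-only controls.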

[3] = NCI Yeast Anticancer Drug Screen. Data for the sgs1 mgt1 strain (AID 161);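 also: 0% = growth of cultures given vehicle only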; settings: S. cerevisiae sgs1 mgt1 strain, at 50.0 µM, hits give high values
Procedure, shortened: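 Genetically altered yeast, compound exposure, growth inhibition relative to vehicle.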

[4] = NCI Yeast Anticancer Drug Screen. Data for the cln2 rad14 strain (AID 165);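 also: 0% = growth equal to vehicle treated cultures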; settings: S. cerevisiae cln2 rad14 strain, at 50.0 µM, hits give high values
Procedure, shortened: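 Growth of compound-exposed yeast (cln2 rad14 genotype) measured and expressed as inhibition relative to vehicle.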

[5] = NCI Yeast Anticancer Drug Screen. Data for the bub3 strain (AID 167); settings: S. cerevisiae bub3 mutant strain, at 50.0 µM, hits give high values
Procedure, shortened: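 Mutant yeast screening strain plus compound; vehicle-treated cultures serve as the 0% inhibition reference.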

[6] = NCI Yeast Anticancer Drug Screen. Data for the mlh1 rad18 strain (AID 175); settings: S. cerevisiae mlh1 rad18 strain growth inhibition; at 50.0 µM; hits give high values
Procedure, shortened: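 In this whole-cell yeast screen, a strain with altered DNA damage repair is challenged with compound, and its growth is measured against matched vehicle-treated controls.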

SMILES	growth inhibition [1] [%]	growth inhibition [2] [%]	growth inhibition [3] [%]	growth inhibition [4] [%]	growth inhibition [5] [%]	growth inhibition [6]
CC1(C)COC(=O)/C1=C/C#N	5.1	2.6	-1.5	-38.5	-12.4	12.3%
CCO/C([O-])=C(\C=N\S(=O)(=O)c1ccc(C)cc1)[n+]1ccc(C)cc1	13.8	14.7	12.2	-17.1	-4.2	6.45%
CCOC(=O)c1[nH]n(-c2ccccc2)c(=O)c1C=NC(C)=S	-32.2	-25.6	-16.6	7.1	-12	-18.9%
CCOC(=O)C1=C(c2ccccc2)N=c2ccccc2=S1C (stereo not given)	7.25	-2.3	18.1	-3.35	5.1	20.4%
Cc1ccc(P(=O)(O)O)c([N+](=O)[O-])c1	5.4	1.7	-3.65	-7.2	-4.35	12.9%
Cc1ccc(S(=O)(=O)O)c2c([N+](=O)[O-])cccc12	-8.85	6.75	-11.1	-32.4	-9.85	-22.6%
c1ccc(O[Si](Oc2ccccc2)(Oc2ccccc2)Oc2ccccc2)cc1	5.65	-18.7	5.5	5.1	-7.3	6.05%
CCS(=O)(=O)CCNC(=O)NS(=O)(=O)c1ccc(C)cc1	-2.2	-7.85	-11.8	-1.2	7.7	0.9%
COc1ccc(C(O)CC(O)(C(F)(F)F)C(F)(F)F)cc1 (stereo not given)	52.7	27.6	35.3	20.3	46	80.8% (active)
O=C1CNC(=O)N1	-38.1	23.8	2	-11.7	3.85	-38.2%
Nc1ncncc1Oc1ccccc1	8.25	-5.35	-0.2	-33.6	4.05	-14.4%
O=C(Nc1ccccc1)OC1C=CC2CCC1C2 (stereo not given)	7.75	3.35	38.6	12.8	17.8	58.3%
CNC(=S)N(C1CCCCC1)C1CCCCC1	26	-13.4	-2.2	-15	-10.1	37%
Cc1cc(C(=O)C=[N+]=[N-])c(CN2C(=O)c3ccccc3C2=O)c(=O)n1C	-0.8	-9.55	-3.4	5.95	-13.5	1.4%
CCOC1(c2ccccc2)c2ccccc2C(C)(C)c2ccccc21	0.8	12.3	42	4.2	14.9	-5.2%
C=C(C)COC(OCC(=C)C)C(C)C	26.4	3.05	3.45	9.35	22.2	12.2%
C#CCOc1ccc(C(F)(F)F)cc1	-8.1	-15.4	-1.6	-17.4	15.4	-2.05%
O=C(O)c1cccc([N+](=O)[O-])c1Nc1cccc(C(F)(F)F)c1	21.4	32.5	32.5	29.3	27.1	0.25%
NC1c2c(Br)sc(N3CCCC3)c2C(=O)C1O (stereo not given)	8.05	-3.5	-5.25	-5.35	-16.4	-30.3%
O=C1c2ccccc2C2(O)Nc3cc(O)ccc3C12O (stereo not given)	-24.6	-23.1	-15.1	-14.1	-11.8	-19.6%

SMILES	growth inhibition [1] [%]	growth inhibition [2] [%]	growth inhibition [3] [%]	growth inhibition [4] [%]	growth inhibition [5] [%]	growth inhibition [6]
c1csc(-c2nc3sc(-c4cccs4)nc3s2)c1	3.4	-9.75	1.9	-18.8	-16.6	-2.4%
CCOc1ccc(OCC)c(C(=O)CCC(=O)Nc2ccc(Br)cc2)c1	-8.9	-2.9	-8.3	-12.8	1.45	-6.75%
CCOP(=O)(OCC)C1C(C)N1C(=O)Nc1ccccc1 (stereo not given)	1.4	-4.15	-8.1	5	-11.7	-17.4%
Cc1cc(=O)n2c(cc3cccccc32)n1	14.6	-1.3	-13.4	-23.4	-23.4	4.65%
CC(=O)c1cc([N+](=O)[O-])c(N)s1	7.35	-3.2	-13.2	5.25	-4.15	-3.8%
CN1C(=O)CC(NC(=O)CNC(=O)c2ccccc2)C1=O (stereo not given)	19.5	16	23.1	21.1	2.7	29.4%
CC(C)(C)c1ccc(OCC(=O)O)cc1	-17.3	-12	-7.2	-17.4	-8.4	-6.6%
COC(=O)c1cccc(O)c1O	12.9	-0.3	-1.5	-41.4	18	-0.65%
CCN(CC)c1ccc(N=C2C=C(C(=O)Nc3ccc(C(=O)O)cc3)C(=O)c3ccccc32)c(C)c1	-10.2	-25	-16.9	0.9	-0.65	-18.2%
CCOc1c(C(=O)O)cnc2ccccc12	-6.2	19.5	-6.2	-38.9	-19.6	-0.75%
NC(=O)c1n[nH]c(C2OC(CO)C(O)C2O)n1 (stereo not given)	-1.5	-6.8	0.9	-15.7	5.75	-7.5%
O=C1CC=NC(=S)N1	-0.6	7	8.75	7.95	-2.7	28.4%
CC1(C)C/C(=C/c2ccccc2)C(=O)O1	-14.6	-6.95	-3.45	-31.5	-4.05	-19.3%
CCCC(=O)Oc1ccc(C)cc1C(C)(C)C	6.65	-22.2	-4.95	9.5	-10.2	4.25%
CC(C)COC(=O)c1ccc(C(C)C)cc1	9.35	8.8	4.6	-9.8	5.1	4.45%
Nc1cc2c(cc1Br)-c1c(C(=O)O)cccc1C2=O	-20	9.3	-2.4	7.1	11.2	-13.1%
COc1cc(OC)cc(C2OC3=C(Nc4ccccc4N3)C2=O)c1 (stereo not given)	12.8	16.1	23.2	19.4	19.4	28.1%
O=C(O)c1[nH]c(=O)[nH]c(=O)c1Br	-4.3	-22.9	-9.75	-40.5	-15.7	-17.6%
COc1ccc(-c2cc(-c3ccco3)c(C#N)c(=S)n2C2OC(COC(C)=O)C(OC(C)=O)C(OC(C)=O)C2OC(C)=O)cc1 (stereo not given)	19.6	-4.25	12.7	-2.75	4.25	34.2%
Cc1cc2c(cc1C)OC(=O)CC2	14.3	6.15	-1.2	-11.9	7.45	3.65%

— PubChem BioAssay (NCI)
